This passage reports Potency, outcome and activity change, negative = cytotoxicity results from PubChem BioAssay (NCATS).

Molecules are shown by their SMILES. Results filed as inconclusive are left out. A number with no mark means an inactive call. Active and inactive are the calls of the source. The call rests on the fitted dose curve; in most records, active means well fitted curve in the direction sought with a large enough effect; inconclusive means small, poorly fitted or top-dose-only effect, or another doubt; inactive means no such curve, though single readings can be large; an effect the other way counts as inactive or inconclusive. Numbered stars: 1 amine (or outer) side, 2 acyl side, 3 side chain; on linkers, the order of the positions; unused ones are H or OH. Bridge positions count the residues as written; N and C are the ends. Square brackets hold non-standard residues; d marks the D form. Peptide text beside a SMILES is read from it. I, II: the chains in the order shown. Actinocin(9to1) = Cc1c2oc3c(C)ccc(C(=O)[*:1])c3nc-2c(C(=O)[*:2])c(N)c1=O; NMeV = CN[C@H](C(=O)O)C(C)C; Sar = CNCC(=O)O

The subject of one assay is MKL-2. Put plainly: qHTS assay to identify novel small-molecules to repurpose for Merkel cell carcinoma treatment (AID 1296009). Further: nearly all actives have a fitted effect of over 60% in size. Further: potency means the concentration at half of the fitted maximal effect. The settings on record: MCC and control cell lines, CellTiter-Glo viability, 72 h; series mostly up to 46 µM. The essentials:
(§1)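 72 hr, 37 degree celsius; NPC 8-pt / MIPE 11-pt dose response; compound pinned in DMSO; CellTiter-Glo, 10 min RT, luminescence; normalized to no-cell and DMSO controls.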
In general terms: In qHTS, concentration-response curves come from the screen itself.

For another assay, the system named is UISO. The assay is described as above. The settings on record: MCC and control cell lines, CellTiter-Glo viability, 72 h; series mostly up to 46 µM. The essentials:
as §1
(In general: ATP-based viability assays read luminescence as a measure of living cells.)

Another assay has as its system WaGa. The assay is described as above. The following applies: MCC and control cell lines, CellTiter-Glo viability, 72 h; series mostly up to 46 µM. The essentials:
as §1

A further assay concerns C33A. Put plainly: Primary qHTS to identify gynecologic anti-cancer compounds using libraries of approved drugs and bioactive compounds (AID 1345084). Further: nearly all actives have a fitted effect of over 55% in size. The settings on record: Gynecologic cancer cell panel viability, ATPlite luminescence, 48 h; series mostly up to 57.5 µM. The essentials: (§2)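 48 h compound exposure at 37 C, 5% CO2; five-point qHTS. ATPlite luminescence readout of cell ATP.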

The next assay concerns CAOV3. The assay is described as above. The settings on record: Gynecologic cancer cell panel viability, ATPlite luminescence, 48 h; series mostly up to 57.5 µM. The essentials: as §2
Another assay has as its system CASKI. The assay is described as above. The settings on record: Gynecologic cancer cell panel viability, ATPlite luminescence, 48 h; series mostly up to 57.5 µM. The essentials: as §2
A further assay has as its system Es-2. The description is as above. The settings on record: Gynecologic cancer cell panel viability, ATPlite luminescence, 48 h; series mostly up to 57.5 µM. The essentials: as §2
The test system of another assay is HeLa. The description is as above. The settings on record: Gynecologic cancer cell panel viability, ATPlite luminescence, 48 h; series mostly up to 57.5 µM. Put shortly:
as §2

Another assay concerns Hek293T. Described as above. The settings on record: Gynecologic cancer cell panel viability, ATPlite luminescence, 48 h, control line for the selectivity index; series mostly up to 57.5 µM. The essentials:
as §2

The subject of the next assay is NIH3T3. Put plainly: qHTS assay to identify novel small-molecules to repurpose for Merkel cell carcinoma treatment (AID 1296009). Further: nearly all actives have a fitted effect of over 60% in size. Further: potency means the concentration at half of the fitted maximal effect. The settings on record: MCC and control cell lines, CellTiter-Glo viability, 72 h; at 44.8 µM (top of the series) unless noted. The essentials:
as §1
On the % scale 0 is the no-effect control and ±100 the full control effect.

For `CCCN1CCCC[C@H]1C(=O)Nc1c(C)cccc1C`, the Potency entry with MKL-2, in the assay with UISO, in the assay on WaGa, in the assay on C33A, with CAOV3 and in the assay with CASKI was “inactive” each time. In addition, the Potency entry in the assay with Es-2, with HeLa and in the assay with Hek293T was “inactive” in each case.
On to `CCCCS(=O)(=O)N[C@@H](Cc1ccc(OCCCCC2CCNCC2)cc1)C(=O)O`, for which the Potency result in the assay on MKL-2, in the assay with UISO, in the assay with WaGa, with C33A, with CAOV3 and in the assay on CASKI was “inactive” throughout. Further, the Potency entry with Es-2, with HeLa and in the assay on Hek293T was “inactive” throughout. For the same compound, in the assay on NIH3T3, the outcome was inactive.
As for `O=C1c2ccccc2C(=O)C1c1ccccc1`, the Potency entry with MKL-2, in the assay with UISO, in the assay on WaGa, in the assay with C33A, in the assay on CAOV3 and in the assay on CASKI was “inactive” throughout. Further, the Potency entry in the assay with Es-2, in the assay on HeLa and with Hek293T was “inactive” throughout. Further, the outcome in the assay with NIH3T3 was inactive.
On to `NC(=O)c1cc[n+](CC2=C(C(=O)[O-])N3C(=O)[C@@H](NC(=O)Cc4cccs4)[C@H]3SC2)cc1`, for which the Potency result in the assay with MKL-2, with UISO, in the assay on WaGa, in the assay with C33A, in the assay with CASKI and in the assay on Es-2 was “inactive” in each case. Besides, the Potency result in the assay on HeLa and in the assay on Hek293T was “inactive” throughout. The call with NIH3T3 was inactive.
As to `C[C@]12CCC(=O)C=C1CC[C@H]1[C@@H]3CC[C@](O)(C(=O)CO)[C@@]3(C)C[C@H](O)[C@@]12F`, the Potency result with MKL-2, in the assay with UISO, in the assay with WaGa, in the assay with C33A, in the assay on CASKI and in the assay with Es-2 was “inactive” throughout. Further, the Potency result in the assay on HeLa and in the assay on Hek293T was “inactive” in each case. The result in the assay on NIH3T3 was inactive.
As to `N[C@@H](CCC(=O)N[C@@H](CS)C(=O)NCC(=O)O)C(=O)O`, the Potency result with MKL-2, in the assay with UISO, with WaGa, in the assay with C33A, with CASKI and in the assay with Es-2 was “inactive” in each case. In addition, the Potency result with HeLa and in the assay with Hek293T was “inactive” each time. In addition, the outcome in the assay with NIH3T3 was “inactive [at 17.4 µM]”.
For the compound `O=C(O)CNC(=O)c1ccccc1`, the Potency entry with MKL-2, in the assay on UISO, in the assay on WaGa, in the assay on C33A, with CAOV3 and in the assay with CASKI was “inactive” in each case. The Potency result in the assay on Es-2, in the assay on HeLa and in the assay with Hek293T was “inactive” in each case. The compound was classed as inactive in the assay on NIH3T3.
With `NC[C@H]1O[C@H](O[C@H]2[C@H](O[C@@H]3O[C@H](CO)[C@@H](O)[C@H]3O)C(O)[C@H](N)C[C@@H]2N)[C@H](N)[C@@H](O)[C@@H]1O` (some centres undefined), the activity change, negative = cytotoxicity with MKL-2 was -8.12% [at 9.22 µM]; in the assay on UISO, 20% [at 9.22 µM]; in the assay on WaGa, 13.9% [at 9.22 µM]; in the assay on C33A, 11.5% [at 11.6 µM]; with CAOV3, -25.7% [at 11.6 µM]; with CASKI it was 15.2% [at 11.6 µM]. Also, the values for the activity change, negative = cytotoxicity with Es-2, in the assay on HeLa and in the assay on Hek293T were -3.21% [at 11.6 µM], 8.62% [at 11.6 µM] and -5.51% [at 11.6 µM], respectively. The outcome with NIH3T3 is “inactive [at 9.27 µM]”.
Turning to `COc1c2occc2c(OC)c2c(=O)cc(C)oc12`, the Potency entry in the assay with MKL-2, in the assay with UISO, in the assay with WaGa, in the assay with C33A, in the assay with CAOV3 and in the assay on CASKI was “inactive” each time. Further, the Potency entry in the assay with Es-2 and with HeLa was “inactive” in each case.
For `CC(=O)OCC(=O)[C@@]1(OC(C)=O)[C@@H](C)C[C@H]2[C@@H]3C[C@H](F)C4=CC(=O)C=C[C@]4(C)[C@@]3(F)[C@@H](O)C[C@@]21C`, the Potency entry with MKL-2, with UISO, with WaGa, in the assay on C33A, with CAOV3 and in the assay with CASKI was “inactive” in each case. The Potency result in the assay on Es-2, in the assay on HeLa and with Hek293T was “inactive” throughout.
As for `CN1CCN(C(c2ccccc2)c2ccccc2)CC1`, the Potency entry in the assay with MKL-2, in the assay on UISO, in the assay on WaGa, with C33A, with CAOV3 and in the assay with CASKI was “inactive” each time. For the same compound, the Potency entry in the assay with Es-2, in the assay with HeLa and in the assay with Hek293T was “inactive” in each case. Besides, the call in the assay on NIH3T3 was inactive.
As for `CC(C)(C(=O)c1cccnc1)c1cccnc1`, the Potency result in the assay on MKL-2, in the assay on UISO, in the assay on WaGa, with C33A, with CAOV3 and in the assay on CASKI was “inactive” in each case. In addition, the Potency entry in the assay with Es-2, in the assay on HeLa and with Hek293T was “inactive” each time. The call in the assay on NIH3T3 was inactive.
As to `COc1ccc(OC)c(C(O)CNC(=O)CN)c1` (centres undefined), the Potency result with MKL-2, in the assay with UISO, in the assay with WaGa, with C33A, in the assay with CAOV3 and in the assay with CASKI was “inactive” each time. In addition, the Potency result in the assay on Es-2 and in the assay with HeLa was “inactive” throughout.
Take `Cc1c2oc3c(C)ccc(C(=O)N[C@@H]4C(=O)N[C@H](C(C)C)C(=O)N5CCC[C@H]5C(=O)N(C)CC(=O)N(C)[C@@H](C(C)C)C(=O)O[C@@H]4C)c3nc-2c(C(=O)N[C@@H]2C(=O)N[C@H](C(C)C)C(=O)N3CCC[C@H]3C(=O)N(C)CC(=O)N(C)[C@@H](C(C)C)C(=O)O[C@@H]2C)c(N)c1=O` (I: T[dV]P[Sar][NMeV] / II: T[dV]P[Sar][NMeV]; ester I:1-I:C, II:1-II:C; linker I:N-II:N via Actinocin(9to1)): the Potency in the assay on MKL-2 was 3.8 nM (active); in the assay on UISO, 3.3 nM (active).
`OC[C@H]1O[C@H](O[C@]2(CCl)O[C@H](CCl)[C@@H](O)[C@@H]2O)[C@H](O)[C@@H](O)[C@H]1Cl`: the Potency result with MKL-2, in the assay with UISO, in the assay on WaGa, with C33A, with CAOV3 and with CASKI was “inactive” in each case. The Potency entry with Es-2, with HeLa and in the assay with Hek293T was “inactive” each time. Also, the compound was classed as inactive in the assay with NIH3T3.
Consider `COC(=O)[C@@H]1CC2=CC(=O)CC[C@]2(C)[C@@]23O[C@@H]2C[C@@]2(C)[C@@H](CC[C@@]24CCC(=O)O4)[C@H]13`, for which the Potency result in the assay with MKL-2, in the assay on UISO, in the assay on WaGa, in the assay with C33A, with CAOV3 and in the assay on CASKI was “inactive” throughout. The Potency entry with Es-2, with HeLa and with Hek293T was “inactive” each time. Further, the outcome in the assay on NIH3T3 was inactive.
Turning to `CC(=O)OCC(=O)[C@@]1(O)[C@H](C)C[C@H]2[C@@H]3CCC4=CC(=O)C=C[C@]4(C)[C@@]3(F)[C@@H](O)C[C@@]21C`, the Potency entry in the assay with MKL-2, with UISO, with WaGa, with C33A, in the assay with CAOV3 and in the assay on CASKI was “inactive” in each case. Moreover, the Potency entry in the assay with Es-2, in the assay on HeLa and with Hek293T was “inactive” throughout. For the same compound, the call with NIH3T3 was inactive.
As to `Cc1c(N(C)CS(=O)(=O)O)c(=O)n(-c2ccccc2)n1C`, the Potency result with MKL-2, in the assay on UISO, in the assay with WaGa, with C33A, in the assay with CAOV3 and in the assay on CASKI was “inactive” each time. Also, in the assay with Es-2, the Potency entry was “inactive”. In addition, the compound was classed as inactive in the assay with NIH3T3.
As to `CN1[C@@H]2CC[C@H]1CC(OC(=O)c1c[nH]c3ccccc13)C2` (some centres undefined), the Potency result in the assay on MKL-2, in the assay on UISO, in the assay on WaGa, in the assay on C33A, in the assay with CAOV3 and in the assay on CASKI was “inactive” in each case. Further, the Potency entry with Es-2, in the assay on HeLa and in the assay with Hek293T was “inactive” throughout. Besides, the outcome in the assay with NIH3T3 was inactive.
For `CN=C(NC#N)NCCSCc1csc(N=C(N)N)n1`, the Potency entry with MKL-2, in the assay with UISO, in the assay on WaGa, with C33A, in the assay on CAOV3 and with CASKI was “inactive” each time. The Potency result in the assay with Es-2 and in the assay with HeLa was “inactive” throughout.
For `NC(=O)CC[C@@H]1NC(=O)[C@H](Cc2ccccc2)NC(=O)[C@H](Cc2ccc(O)cc2)NC(=O)CCSSC[C@@H](C(=O)N2CCC[C@H]2C(=O)N[C@@H](CCCN=C(N)N)C(=O)NCC(N)=O)NC(=O)[C@H](CC(N)=O)NC1=O`, the Potency result in the assay on MKL-2, with UISO, with WaGa, with C33A, with CAOV3 and in the assay with CASKI was “inactive” in each case. Also, the Potency entry with Es-2, with HeLa and with Hek293T was “inactive” each time. The compound was called inactive with NIH3T3.
Take `CC(C)(CO)[C@@H](O)C(=O)NCCCO`: the Potency result in the assay on MKL-2, with UISO, in the assay on WaGa, in the assay on C33A, with CAOV3 and with CASKI was “inactive” each time. For the same compound, the Potency entry with Es-2, with HeLa and with Hek293T was “inactive” in each case. Also, the result in the assay with NIH3T3 was inactive.
